The entries come from a sample that favours hits as a whole.
CHX counter: counter-screen hit for Shiga toxin inhibitors, cycloheximide; cell reporter, cycloheximide protein synthesis inhibition counterscreen; max response, %; actives 12% (n = 300,000); in the data active means max response mostly above about 13%, no sharp cut-off; inactive means mostly below about 14%; further: read at 38.3 µM for the half of the compounds with a filed dose; 0% is about no effect
TbPYK inhibitor: blocks Trypanosoma brucei pyruvate kinase | TbPYK enzyme, Kinase-Glo Plus ATP luminescence, 45 min | AID 624173 | Q57TT1 | actives 0.12% (n = 410,000) | Potency, µM (top dose mostly 76.8 µM), for inactives: at the highest dose activity, negative = inhibition, hits mostly inhibitors; further: potency means the concentration at half of the fitted maximal effect; on the % scale 0 is the no-effect control and ±100 the full control effect; nearly all actives have a fitted effect of over 50% in size
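Quantitative HTS: titrated library compounds versus trypanosomal pyruvate kinase in TEA buffer (pH 7.2) containing KCl, MgCl2, BSA and Tween-20. Reactions were initiated with ADP, 130 uM final. Kinase-Glo Plus luminescence was read after 45 min at RT.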
Giardia FBPA inh: inhibitors of Giardia lamblia fructose-1,6-bisphosphate aldolase; purified Giardia FBPA; actives 0.71% (n = 290,000); Potency, µM (highest dose often 59.6 µM), inactives show at the top dose activity, negative = inhibition, usual class: inhibitors; AID 2451; further: potency means the concentration at half of the fitted maximal effect; on the % scale 0 is the no-effect control and ±100 the full control effect; nearly all actives have a fitted effect of over 55% in size
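Giardia FBPA (40 nM reagent) was preincubated 10 min at RT with compound (up to 57.5 uM final), then substrate plus GAPDH/TPI/NAD/arsenate coupling system with diaphorase/resazurin was added; resorufin fluorescence (525/598 nm) was read after 20 min.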
LmPK inhibitor: blocks Leishmania mexicana pyruvate kinase activity | Q27686 | purified LmPK, Kinase-Glo ATP luminescence, 1 h | Potency, µM (titrated, usually from 57.5 µM), without a hit: at the top dose activity change, negative = inhibition, most hits filed as inhibitors | actives 0.37% (n = 290,000) | AID 1721; further: potency means the concentration at half of the fitted maximal effect; on the % scale 0 is the no-effect control and ±100 the full control effect
Target sequence (Q27686 whole entry, looked up): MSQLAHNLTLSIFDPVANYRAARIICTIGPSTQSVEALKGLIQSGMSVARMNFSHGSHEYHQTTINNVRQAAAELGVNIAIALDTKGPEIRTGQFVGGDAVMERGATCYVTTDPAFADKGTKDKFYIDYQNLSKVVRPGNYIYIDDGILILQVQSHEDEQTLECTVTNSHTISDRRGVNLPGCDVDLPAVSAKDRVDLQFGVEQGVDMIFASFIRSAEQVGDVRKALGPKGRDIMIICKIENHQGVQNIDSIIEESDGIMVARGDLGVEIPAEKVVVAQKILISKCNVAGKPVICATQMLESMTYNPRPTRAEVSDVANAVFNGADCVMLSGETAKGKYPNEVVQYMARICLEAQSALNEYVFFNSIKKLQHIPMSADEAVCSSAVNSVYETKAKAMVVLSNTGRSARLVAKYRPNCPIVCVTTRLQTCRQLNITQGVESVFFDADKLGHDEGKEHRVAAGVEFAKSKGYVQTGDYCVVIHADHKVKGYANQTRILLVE
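Purified LmPK (0.1 nM) converted ADP (0.1 mM) to ATP with PEP (0.5 mM) in imidazole buffer pH 7.2 with KCl and MgCl2, 1 h at room temperature. ATP was read by Kinase-Glo luminescence; data normalized to uninhibited and no-enzyme controls.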
Shiga inhibitor: Shiga toxin inhibition; Vero cells, Shiga toxin protein synthesis inhibition reporter; inhibition, % at 38.7 µM; actives 9.2% (n = 290,000); AID 2315; in the data active means inhibition mostly above about 28%, no sharp cut-off; inactive means mostly below about 43%; further: 0% is about no effect
Sm TGR block: S. mansoni TGR enzyme inhibition; Q962Y6; purified TGR, DTNB reduction, TNB absorbance 405 nm; Potency, µM (series often up to 114 µM), for inactives: at the top dose activity change, negative = inhibition, most hits filed as inhibitors; actives 3% (n = 360,000); AID 485364; further: potency means the concentration at half of the fitted maximal effect; on the % scale 0 is the no-effect control and ±100 the full control effect; nearly all actives have a fitted effect of over 60% in size
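First, TGR (20 nM dispensed) and NADPH were mixed with compound. Second, a 15 min room-temperature incubation followed. Third, further NADPH and then DTNB were added to start the reaction. Finally, TNB absorbance was monitored kinetically.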
Starred values were filed as active, the others as inactive; [ ] = another dose, or the depositor's remark. Unless noted, the call rests on the fitted dose curve; in most records, active means well fitted curve in the direction sought with a large enough effect; inconclusive means small, poorly fitted or top-dose-only effect, or another doubt; inactive means no such curve, though single readings can be large; an effect the other way counts as inactive or inconclusive.

How did Cc1cc(C)n2nc(C(=O)Nc3ccc4c(c3)CCC4)nc2n1 do in these assays?
CHX counter: 34.3*; TbPYK inhibitor: -5.7%; Giardia FBPA inh: -8.3%; LmPK inhibitor: -1.8%; Shiga inhibitor: 104.0*; Sm TGR block: 0.6%

How did Clc1ccc(-c2nnc(-c3ccco3)nc2N2CCCCC2)cc1 do in these assays?
CHX counter: -2.4; TbPYK inhibitor: inconclusive; Giardia FBPA inh: -24.7%; LmPK inhibitor: -1.8%; Shiga inhibitor: -2.9; Sm TGR block: 2.82µM*

What do the screens show for `Cc1ccc([N+](=O)[O-])cc1N/C=C1\CCCCC1=O`?
CHX counter: 57.6*; TbPYK inhibitor: 0.9%; Giardia FBPA inh: 17.5%; LmPK inhibitor: 1.3%; Shiga inhibitor: 92.9*; Sm TGR block: -5.1%

What do the screens show for `CC(=O)N(C)c1nnc(-c2ccccn2)s1`?
CHX counter: 15.0*; TbPYK inhibitor: -0.1%; Giardia FBPA inh: 1.2%; LmPK inhibitor: -13.0%; Shiga inhibitor: 13.3; Sm TGR block: 4.2%

Results for CN1C(=O)/C(=C\c2ccc(N3CCCCCC3)cc2)C(=O)NC1=S ?
CHX counter: 16.6; TbPYK inhibitor: inconclusive; Giardia FBPA inh: -13.1%; LmPK inhibitor: -0.6%; Shiga inhibitor: -0.7; Sm TGR block: inconclusive

Results for CCOC(=O)c1cnc(SCc2ccc(C(C)(C)C)cc2)nc1N ?
CHX counter: -0.8; TbPYK inhibitor: -24.5%; Giardia FBPA inh: -0.1%; LmPK inhibitor: 7.1%; Shiga inhibitor: -12.2; Sm TGR block: -6.8%

Results for O=C(CSc1n[nH]c(=O)[nH]c1=O)c1cccc([N+](=O)[O-])c1 ?
CHX counter: -4.4; TbPYK inhibitor: -7.4%; Giardia FBPA inh: -1.3%; LmPK inhibitor: 2.4%; Shiga inhibitor: 9.9; Sm TGR block: -22.2%

What do the screens show for `O=C(/C=C/Nc1ccccc1C(F)(F)F)c1ccco1`?
CHX counter: 44.0*; TbPYK inhibitor: 2.0%; Giardia FBPA inh: -13.7%; LmPK inhibitor: -26.8%; Shiga inhibitor: 58.9*; Sm TGR block: -17.6%[57.1 µM]

How did COc1ccc(C)cc1NC(=O)N1CC(C)Sc2ccccc21 (stereo not drawn) do in these assays?
TbPYK inhibitor: 5.6%[15.4 µM]; Sm TGR block: 6.7%

What do the screens show for `CCCn1c(=O)[nH]c(=O)c2c(C(=O)OCC)cc(-c3cccs3)nc21`?
CHX counter: 31.4*; TbPYK inhibitor: -4.7%; Giardia FBPA inh: -5.1%; LmPK inhibitor: 8.6%; Shiga inhibitor: 44.0*; Sm TGR block: -34.5%

How did O=C(Cc1ccc(Cl)cc1)Nc1ccc(N2CCCC2)cc1 do in these assays?
CHX counter: 4.9; TbPYK inhibitor: -6.0%; Giardia FBPA inh: -2.7%; LmPK inhibitor: 7.7%; Shiga inhibitor: 6.4; Sm TGR block: -0.8%

Results for CN1CCN(C(=O)/C=C/c2cccc(Cl)c2)CC1 ?
CHX counter: 16.7*; TbPYK inhibitor: 4.8%; Giardia FBPA inh: -2.4%; LmPK inhibitor: 1.6%; Shiga inhibitor: 20.4; Sm TGR block: -20.0%

What do the screens show for `O=C(Nc1ccc([N+](=O)[O-])cc1)C(=O)Nc1cccc(C(=O)O)c1`?
CHX counter: -5.8; TbPYK inhibitor: inconclusive; Giardia FBPA inh: 0.3%; LmPK inhibitor: 25.1µM*; Shiga inhibitor: -13.9; Sm TGR block: 8.7%

Results for Cc1ccc(OCC(=O)NNC(=O)c2ccco2)c(C)c1 ?
CHX counter: 13.6*; TbPYK inhibitor: 1.2%; Giardia FBPA inh: -7.0%; LmPK inhibitor: -0.6%; Shiga inhibitor: 13.9; Sm TGR block: -5.3%

What do the screens show for `O=C(Nc1nnc(-c2ccccc2)o1)c1ccc(Cl)cc1`?
CHX counter: 9.3; TbPYK inhibitor: -3.0%; Giardia FBPA inh: 24.7%; LmPK inhibitor: 4.7%; Shiga inhibitor: -3.7; Sm TGR block: 4.3%

Results for CC1(C(=O)NCc2ccncc2)Cc2c(-c3cccc(C(F)(F)F)c3)ccnc2O1 (stereo not drawn) ?
TbPYK inhibitor: -3.0%

What do the screens show for `CN(C)C(=O)Oc1ccc(Cl)c2ccccc12`?
CHX counter: 5.0; TbPYK inhibitor: 4.9%; Giardia FBPA inh: -21.1%; LmPK inhibitor: 0.4%; Shiga inhibitor: 15.2; Sm TGR block: 2.2%

What do the screens show for `Cc1ccccc1Nc1nnc(SCC(=O)NC(=O)Nc2ccc3c(c2)OCCO3)s1`?
CHX counter: 62.5*; Giardia FBPA inh: -0.2%; LmPK inhibitor: -0.2%; Shiga inhibitor: 50.3*; Sm TGR block: 2.8%

How did Cc1ccc(-c2nnc(Nc3ccc(O)cc3)c3ccccc23)cc1S(=O)(=O)N1CCCCC1 do in these assays?
TbPYK inhibitor: 2.0%; Sm TGR block: -8.0%

What do the screens show for `CCCNS(=O)(=O)c1ccc(NC(=O)Cc2cccs2)cc1`?
CHX counter: 18.5*; TbPYK inhibitor: -0.5%; Giardia FBPA inh: 4.5%; LmPK inhibitor: -2.4%; Shiga inhibitor: 20.6; Sm TGR block: 4.9%

Results for CCN1C(=O)[C@H]2[C@@H](c3ccc(-c4ccc(Cl)c(Cl)c4)c(OC)c3)N[C@@](C)(C(=O)OC)[C@H]2C1=O ?
TbPYK inhibitor: -9.8%; Sm TGR block: 39.8µM*

How did CCOC(=S)NC(=O)c1sc2ccccc2c1Cl do in these assays?
CHX counter: 32.3*; TbPYK inhibitor: -10.8%; Giardia FBPA inh: inconclusive; LmPK inhibitor: -10.4%; Shiga inhibitor: 26.6; Sm TGR block: 3.1%

How did CN(C)c1cc(-c2cccc(NS(C)(=O)=O)c2)ncn1 do in these assays?
Giardia FBPA inh: -12.4%

What do the screens show for `CC(=O)Nc1sc2c(c1C(c1cccs1)N1CCOCC1)CCCC2` (stereo not drawn)?
CHX counter: 1.8; TbPYK inhibitor: -13.3%; Giardia FBPA inh: -11.3%; LmPK inhibitor: 0.9%; Shiga inhibitor: -13.0; Sm TGR block: 22.4µM*

How did Cc1cc(S(=O)(=O)N2CCOCC2)ccc1OCC(=O)N1CCCCC1 do in these assays?
CHX counter: 5.1; TbPYK inhibitor: 1.4%; Giardia FBPA inh: -5.5%; LmPK inhibitor: -6.5%; Shiga inhibitor: 26.4; Sm TGR block: -4.5%

How did CCC(=O)NC(=S)Nc1ccc(NC(=O)c2ccccc2[N+](=O)[O-])cc1 do in these assays?
CHX counter: -2.5; TbPYK inhibitor: -2.4%; Giardia FBPA inh: -0.8%; LmPK inhibitor: 0.3%; Shiga inhibitor: -8.4; Sm TGR block: -26.9%

How did CC(C)NC(=O)Cn1c(=O)nc(-c2ccccc2)c2ccccc21 do in these assays?
TbPYK inhibitor: -2.0%; Sm TGR block: 4.0%

How did O=C(NNC1=C(C(=O)C(F)(F)F)CCC1)c1cccc(O)c1 do in these assays?
CHX counter: 31.1*; TbPYK inhibitor: -1.1%; Giardia FBPA inh: 0.1%; LmPK inhibitor: 4.1%; Shiga inhibitor: 64.3*; Sm TGR block: -13.7%

What do the screens show for `COc1cc(NC(=O)c2cc3c(=O)n(Cc4ccco4)ccc3nc2C)cc(OC)c1OC`?
TbPYK inhibitor: 1.7%; Sm TGR block: 8.9%

Assay outcomes from PubChem BioAssay.
